Sampled rows, rich in hits. Any-hit rate of the full collection: about 7.5%.
FMDV antiviral: antivirals against foot and mouth disease virus; Potency, µM (top dose mostly 57.9 µM), for inactives: at the highest dose activity change, negative = inhibition, usual class: inhibitors; 410,000 tested, 1.2% active; FMDV antiviral cell-based qHTS; calls by dose curve; tested in HEK293T cells; note: read-out not given here; potency is the fitted concentration of half-maximal effect; nearly all actives have a fitted effect of over 45% in size
VACV Venus inh: inhibitors of vaccinia virus (Venus reporter); Vaccinia virus Venus reporter expression, fluorescence; Potency, µM (highest dose often 36.5 µM), for the others: at the top dose activity change, negative = inhibition, actives largely listed as inhibitors; 330,000 tested, 0.46% active; calls by dose curve; tested in A549 cells; note: potency is the fitted concentration of half-maximal effect; nearly all actives have a fitted effect of over 30% in size
FBPA Giardia inh: inhibitors of Giardia lamblia fructose-1,6-bisphosphate aldolase | A8B2U2 | Potency, µM (top dose mostly 59.6 µM), inactives show at the highest dose activity, negative = inhibition, usual class: inhibitors | AID 2451 | purified Giardia FBPA | 290,000 tested, 0.71% active; note: potency is the fitted concentration of half-maximal effect; nearly all actives have a fitted effect of over 55% in size
Target sequence (A8B2U2 whole entry, looked up): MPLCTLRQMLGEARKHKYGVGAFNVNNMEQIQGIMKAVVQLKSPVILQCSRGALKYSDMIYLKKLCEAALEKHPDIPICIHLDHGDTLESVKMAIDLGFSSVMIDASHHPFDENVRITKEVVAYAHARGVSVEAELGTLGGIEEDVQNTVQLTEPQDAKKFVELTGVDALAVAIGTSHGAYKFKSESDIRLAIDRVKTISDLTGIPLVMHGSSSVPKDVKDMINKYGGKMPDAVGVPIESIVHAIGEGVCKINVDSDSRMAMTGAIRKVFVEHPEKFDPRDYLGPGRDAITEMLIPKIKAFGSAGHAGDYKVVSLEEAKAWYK
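40 nM FBPA preincubated 10 min at RT with compound (up to 57.5 uM final), then substrate plus GAPDH/TPI/NAD/arsenate coupling and diaphorase/resazurin added. Fluorescence read after 20 min at RT, 525/598 nm.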
HCMV antiviral: inhibitors of human cytomegalovirus; HFF cells, HCMV-luciferase reporter, 72 h; active compounds read low; 410,000 tested, 4.5% active; activity change, negative = inhibition, % at 57.5 µM; in the data active = activity change below about -60%; inconclusive = no clear call, values can overlap the other calls; inactive = above about -39%
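Two-dose cell screen: HFF monolayers treated with compounds and infected with luciferase-expressing HCMV at 1 PFU/cell, 72 h at 37C, then lysed for luciferase measurement.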
VACV mCherry inh: vaccinia inhibition (mCherry reporter) | 310,000 tested, 0.63% active | Potency, µM (titrated, usually from 36.5 µM), for inactives: at the highest dose activity change, negative = inhibition, hits mostly inhibitors | Vaccinia virus mCherry reporter infection, fluorescence; calls by dose curve; tested in A549 cells; note: potency is the fitted concentration of half-maximal effect; nearly all actives have a fitted effect of over 35% in size
HCV inh: HCV inhibition; Potency, µM (titrated, usually from 41.8 µM), without a hit: at the highest dose activity change, negative = inhibition, most hits filed as inhibitors; Huh7.5.1 HCVcc-Cre infection, luciferase reporter, 44 h; 340,000 tested, 3.4% active; AID 651820; note: potency is the fitted concentration of half-maximal effect
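1,000 cells/well; 4 h culture; + compound; + HCVcc-Cre (~0.5 moi); 44 h; luciferase substrate, RT 15 min; read 15 sec.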
* hit, by the source's call; i = inactive; u = inconclusive; x = no result shown; ! = not confirmed by another sample; [ ] = another dose, or the depositor's remark. Unless noted, calls come from the whole dose curve; as a rule, active = well fitted curve in the direction sought with a large enough effect; inconclusive = small, poorly fitted or top-dose-only effect, or another doubt; inactive = no such curve, though single readings can be large; an effect the other way counts as inactive or inconclusive. % is set by controls: 0 for no effect and ±100 for the full control effect.

SMILES | FMDV antiviral | VACV Venus inh | FBPA Giardia inh | HCMV antiviral | VACV mCherry inh | HCV inh
Cc1nnsc1S(=O)c1ccc(Br)cc1 (stereo not given) | 0% | x | 12% | -63* | x | -16%
Cc1cccc(C)c1NS(=O)(=O)c1ccc(NC(=O)c2ccc(Cl)c([N+](=O)[O-])c2)cc1 | -1% | u | -4% | -66* | u | 7.1µM*
Cc1cccc(NC(=O)CSc2nnc(-c3ccncc3)n2CC2CCCO2)c1 (stereo not given) | 7% | -6% | 9% | -31 | -1% | 3%
COC(=O)[C@@H](Cc1ccccc1)NC(=O)Cn1cc(C)c(=O)[nH]c1=O | -6% | -12% | x | -7 | -9% | 21%
CCn1c(CSc2nc(C)cc(C)n2)nnc1SCC(=O)Nc1nc(-c2ccccc2)cs1 | -28% | x | 2% | -1 | x | u
O=C(COC(=O)c1ccc(S(=O)(=O)NCc2ccco2)cc1)Nc1ccccc1OC(F)F | 17% | 0% | -4% | 60 | -10% | 11µM*!
CC(C)C(NC(=O)c1ccccn1)c1nnc2n1CCN(Cc1ccc3ccccc3c1)CC2 (stereo not given) | -20% | -14% | x | x | i | x
CC(C)Cn1c(=O)c2sccc2n2c(CCCC(=O)N3CCC(N4CCCCC4)CC3)nnc12 | 25% | -4% | 6% | u | -24% | -7%
COC(=O)C1=C(c2ccccc2OCc2ccccc2)C[C@@H]2CC[C@H]1N2C(=O)NCc1ccc([N+](=O)[O-])cc1 | -14% | u | x | 15 | -22% | 13µM*
COc1ccc(/C=C/C(=O)NCCCN2CCCC2)cc1 | -10% | x | -14% | -103* | x | -8%
O=C(N[C@H]1CC[C@H](CCNS(=O)(=O)c2ccc(Cl)cc2)O[C@@H]1CO)c1cccc(F)c1 | u | u | x | -101* | -17% | x
ClCCN(CCCl)c1ccc(C2=NCCc3ccccc32)cc1 | u | -23% | x | -74* | u | u
COc1cc(C(=O)Nc2ccc(S(=O)(=O)N3CCc4ccccc43)cc2)cc(OC)c1OC | 2% | x | -9% | 10 | x | 14µM*
Cc1ccc(NC(=O)OCCN2CCN(S(=O)(=O)c3ccc(C)cc3)CCC2=O)cc1 | -26% | -20% | 5% | -22 | -6% | -6%[8.37 µM]
CC(=O)N1CCN(c2ccc(NCc3ccc(F)cc3)cc2)CC1 | u | 2% | u | -40 | -4% | u
COc1ccc(N(C(=O)Cn2nnc3ccccc32)C2(C(=O)NC3CCCC3)CCCCC2)cc1 | x | -5% | 1% | u | -20% | 5.6µM*
O=C(CSc1ncnc2sc3c(c12)CCCC3)N1CCC(c2noc3ccc(F)cc23)CC1 | 3% | x | -7% | 11 | x | 11µM*!
Cc1ccc(-c2csc(NC(=O)c3ccc(-c4ccccc4)cc3)n2)o1 | -22% | -25% | -10% | x | u | 8.9µM*
Cc1ccc(C(=O)COC(=O)COc2ccccc2[N+](=O)[O-])s1 | -1% | -4% | x | -101* | -11% | 30%
COc1ccc(OC)c(-c2csc(NC(=O)Cc3cc(OC)c(OC)c(OC)c3)n2)c1 | u | -19% | -5% | -37 | i | 11µM*
COC(=O)CCSc1cc(NCCOC(C)=O)c([N+](=O)[O-])c2nonc12 | 35µM* | -17% | -16% | 18 | -7% | u
Cn1c(O)c(/C=C2\N=c3ccccc3=C2CCNC(=S)NC2CC2)c(=O)n(C)c1=O | 13µM* | 7% | u | 16 | i | 7%
CCCCCCc1cc2cc(C(=O)Nc3cccc(OC)c3)c(=O)oc2cc1O | u | 16% | 5% | -88* | 11% | u
Cc1ccc(CNC(=O)CSc2c3c(nc4cc(Cl)ccc24)CCCC3)o1 | 28µM* | x | -10% | 6 | x | 4.5µM*
O=C(Nc1cccc(N2CCC(NCc3cnn(-c4ccccc4)n3)CC2)c1)c1cccnc1 | -16% | -8% | x | x | -12% | x
SMILES | FMDV antiviral | VACV Venus inh | FBPA Giardia inh | HCMV antiviral | VACV mCherry inh | HCV inh
c1ccc2c(CCNc3ncnc4nc[nH]c34)c[nH]c2c1 | u | u | -7% | u | u | 7.1µM*
O=C(NN=Cc1cc(Br)c(O)c(Br)c1)c1ccccc1NS(=O)(=O)c1cccs1 | u | -13% | x | -16 | i | 22%
Cc1ccc(-n2ncc3c2CC(C)(C)CC3NC(=O)c2ccncc2)cc1 (stereo not given) | u | -8% | 2% | -7 | -13% | 16%
Nc1nc(-c2ccccc2)c(-c2ccc([N+](=O)[O-])cc2)s1 | u | u | -1% | u | 22µM* | u
O=c1c(Br)ccc(Br)cc1Br | 20µM* | u | x | -77* | u | u
COc1cccc2c(SCC(=O)N/N=C/c3ccc(O)cc3O)cc(C)nc12 | u | -3% | 14% | 59 | -18% | u
Cc1ccc(C(=O)Nc2cccc([N+](=O)[O-])c2)cc1S(=O)(=O)Nc1ccc(NC(=O)c2ccccc2)cc1 | 27% | -14% | -6% | -74* | -28% | 10µM*
COCCn1c(=O)[nH]c2cc(C(=O)N3CCN(Cc4ccc5c(c4)OCO5)CC3)ccc2c1=O | -27% | -4% | x | u | u | 7%
Cc1ccc(-c2nnn(CC(=O)Nc3ccc(S(=O)(=O)N4CCC(C)CC4)cc3)n2)cc1 | -25% | -14% | 3% | -75* | -10% | u
CCN(CC)CCCNC(=O)CSc1nc(-c2cccs2)cc(C(F)(F)F)n1 | -10% | -1% | 2% | u | 5% | u
COc1cccc(C(=O)N/N=C/c2ccc(Oc3ccc([N+](=O)[O-])cn3)c(OC)c2)c1 | -15% | x | 1% | -36 | x | 10µM*
COc1ccc2nc(N3CCOCC3)cc(C)c2c1 | x | -18% | 3% | 146 | u | u
O=C(Nc1cc(Cl)ccc1N1CCOCC1)c1ccc(Br)o1 | -5% | -18% | x | x | -19% | 5%
COC(=O)CN1C(=O)[C@@H]2[C@H](C1=O)[C@@H]1CC(C(=O)OC)=C[C@@H](C(=O)OC)[C@@H]3C1=C(C(=O)[C@@]3(C)NC(=O)c1ccccc1)[C@@H]2C | -9% | -15% | x | -66* | i | -21%
CC(=O)Nc1ccnn1C1CCN(C(=O)c2cccc(C)c2C)CC1 | -6% | 8%[7.34 µM] | x | -9 | 10%[7.34 µM] | 2%
CCOC(=O)Cn1c2c(c(=N)c3c1CCC3)CCC2 | 0% | -19% | -4% | 2 | -17% | -15%

Compound activity deposited in PubChem BioAssay by National Center for Advancing Translational Sciences (NCATS).
